Key:
Assay in all cases: PBM binding z-score (relative to random genomic background probes); higher = stronger binding; sequences stand for … in GC…GCGATTGACAGCGTAGAATGAAGG
[1] = system: PPARg:RXRa DBDmut IVT, anti-RXR (DBD mutation: RXRa K156A/R161A, NR concentration 270 nM, RXRa partner concentration 90 nM)
How it was run: (§1)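 Binding z-scores were set against random background probes. The data came from custom Agilent 4×180K protein-binding microarrays carrying double-stranded probes with 34-nt variable regions, incubated 1 h with ligand-free nuclear receptor dimers. Partner-specific antibodies detected binding, and scanned fluorescence was regression-normalized.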

[2] = system: PPARg:RXRa IVT, anti-PPARg (NR concentration 270 nM, RXRa partner concentration 90 nM)
How it was run: as §1

[3] = system: PPARg DBDmut:RXRa IVT, anti-PPARg (DBD mutation: PPARg1 K132A/R137A, NR concentration 270 nM, RXRa partner concentration 90 nM)
How it was run: as §1

[4] = system: PPARg DBDmut IVT, anti-PPARg (DBD mutation: PPARg1 K132A/R137A, NR concentration 270 nM)
How it was run: as §1

[5] = system: PPARg homodimer (NR concentration 180 nM)
How it was run: as §1

[6] = system: PXR:RXRa (NR concentration 270 nM, RXRa partner concentration 90 nM)
How it was run: as §1

[7] = system: PXR homodimer (NR concentration 270 nM)
How it was run: as §1

[8] = system: RARa:RXR (NR concentration 270 nM, RXRa partner concentration 90 nM)
How it was run: as §1

[9] = system: RARa homodimer (NR concentration 270 nM)
How it was run: as §1

[10] = system: RARb:RXRa (NR concentration 270 nM, RXRa partner concentration 90 nM)
How it was run: as §1

[11] = system: RARb homodimer (NR concentration 270 nM)
How it was run: as §1

[12] = system: RARg:RXRa (NR concentration 270 nM, RXRa partner concentration 90 nM)
How it was run: as §1

[13] = system: RARg homodimer (NR concentration 270 nM)
How it was run: as §1

[14] = system: RXRa DBDmut IVT, anti-RXR (DBD mutation: RXRa K156A/R161A, NR concentration 90 nM)
How it was run: as §1

[15] = system: RXRa homodimer (NR concentration 180 nM)
How it was run: as §1

[16] = system: THRa:RXRa (NR concentration 90 nM, RXRa partner concentration 90 nM)
How it was run: as §1

[17] = system: THRa homodimer (NR concentration 90 nM)
How it was run: as §1

[18] = system: VDR homodimer (NR concentration 270 nM)
How it was run: as §1

Row | Sequence | PBM binding z-score [1] | PBM binding z-score [2] | PBM binding z-score [3] | PBM binding z-score [4] | PBM binding z-score [5] | PBM binding z-score [6] | PBM binding z-score [7] | PBM binding z-score [8] | PBM binding z-score [9] | PBM binding z-score [10] | PBM binding z-score [11] | PBM binding z-score [12] | PBM binding z-score [13] | PBM binding z-score [14] | PBM binding z-score [15] | PBM binding z-score [16] | PBM binding z-score [17] | PBM binding z-score [18]
1 | GCATATACGTAATACAAGGTGAAAGTCCGATTGT | -0.0308 | 0.718 | 0.51 | 1.15 | 0.296 | 0.381 | 0.191 | 0.815 | 0.672 | 0.666 | 0.656 | 0.54 | 0.62 | 0.892 | 0.528 | 2.44 | 1.16 | 0.207
2 | TCTCGAAGGACACGAAAGGTCAGAGCTCGACATC | 2.34 | 1.64 | 0.0703 | 0.551 | 1.75 | 3.79 | 0.247 | 4.04 | 0.683 | 4.23 | 4.81 | 4.59 | 4.73 | 1.37 | 4.17 | 3.39 | 0.878 | 0.702
3 | AGAATGAGGTTATTAAAATCAGGGAATTGCGGTC | 3.19 | 2.38 | 0.973 | 0.541 | 0.649 | 1.13 | 0.34 | 1.44 | 0.843 | 1.25 | 0.836 | 0.827 | 0.788 | 1.46 | 1.43 | 1.89 | 0.676 | 0.874
4 | CATACTGGGCCAAAGGTCATTGATTCCAATGCTC | 4.86 | 6.31 | 1.88 | 1.07 | 3.77 | 5.52 | 1.72 | 6.32 | 1.82 | 4.71 | 4.79 | 5.89 | 5.04 | 1.73 | 6.78 | 3.47 | 1.03 | 2.42
5 | ATCGAAAGATCGTGAGGTGAGTATACAGAAAGGC | -1.15 | 0.285 | 0.657 | 0.767 | -0.197 | -0.0729 | -0.403 | 0.277 | -0.457 | 0.133 | -0.106 | 0.546 | 0.519 | -0.575 | 0.649 | 1.73 | 0.91 | -0.449
6 | ATCCAAAGGTCGAAGGTGAGTATACCCACCCGAA | 0.6 | 2.51 | 0.413 | 0.999 | 2.58 | 3.26 | 0.0246 | 4.54 | 0.353 | 3.97 | 2.66 | 4.58 | 4.35 | 0.893 | 5.48 | 2.32 | -0.204 | 0.849
7 | CCTGGCAGGCCAATCTGGGTCACTCAAGGCTTGA | 3.55 | 4.78 | -0.588 | -0.975 | 0.0231 | 0.725 | -0.786 | 1.11 | -1.09 | 1.64 | 2.28 | 1.11 | 1.5 | -0.376 | 0.545 | 3.8 | 0.481 | -0.15
8 | TGAATGAGGTTATAAGATCGGGGAACGTTGCAAA | 1.5 | 1.78 | 1.32 | 0.272 | -0.104 | 0.636 | -0.242 | 1.05 | -0.252 | 1.08 | 0.0926 | 1.17 | 0.891 | 0.942 | 1.77 | 1.76 | 0.158 | 0.395
9 | CCGACTGGGGCTAAGGTTACCATACTCAGTACGA | 0.598 | 2.11 | -0.549 | -0.925 | 0.343 | 0.473 | -0.328 | 1.12 | -0.0476 | 1.12 | 1.12 | 0.783 | 0.678 | 0.382 | 0.902 | 2.39 | 1.68 | 0.443
10 | ACTTACGGGTCAACGAGCTTATAGCACGCGTATA | 3.07 | 3.31 | 0.724 | 0.908 | 1.42 | 3.19 | -0.152 | 4.16 | 0.825 | 4 | 2.92 | 5.34 | 5.01 | 1.56 | 6.14 | 2.46 | 0.0469 | 0.846
11 | CCGACTGGGGCAAAGGTTAGCATACTCAGTACGA | 4.94 | 4.9 | -0.151 | -1.37 | 1.58 | 1.47 | -0.542 | 2.78 | -0.0647 | 1.99 | 1.56 | 2.76 | 1.55 | 0.057 | 2.79 | 0.962 | -0.171 | -0.381
12 | ACTATTAATTGAGACGAGGGCAACCGATAGGTTG | 0.0464 | 0.914 | 1.03 | 1.13 | 2.25 | 0.755 | 1.25 | 0.914 | 1.68 | 1.01 | 1.56 | 0.73 | 0.967 | 0.688 | 0.753 | 1.33 | 1.03 | 1.64
13 | AGTCAAAGTTCAGGACGAGTTAACGTAAAGCACG | -0.151 | 1.53 | 0.0233 | 0.458 | 1.18 | 3.59 | 1.43 | 2.4 | 1.1 | 4.21 | 3.1 | 4.4 | 4.71 | 2.71 | 3.19 | 2.57 | 0.422 | 2.59
14 | ATCTCTAGGTAAAGTTCAGTGTAAGATCGATAGA | 2.66 | 2.9 | 1.2 | 1.55 | 2.13 | 2.21 | 2.38 | 1.53 | 1.49 | 2.56 | 2.72 | 2.02 | 2.42 | 1.71 | 1.19 | 1.65 | 0.624 | 2.46
15 | CCTAGTTGGTCAGGATGTCACACACCGGATATGA | 0.536 | 1.16 | 0.182 | 0.583 | 1.42 | 0.0986 | 0.254 | 0.0158 | 1.18 | 0.798 | 1.17 | 0.74 | 1.1 | 0.164 | 0.209 | 0.0669 | 0.525 | 0.443

Source: the supplement of paper PMC6555819
